Laboratory results as given in PMC7819943, “Rice protein-binding microarrays: a tool to detect cis-acting elements near promoter regions in rice”.
Whole data set: some 68,000 sequences, median “fluorescence intensity (a.u.)” near 9,100, cut for the highest 2% near 16,000. The list comes from a sample in which the highest values are over-represented; it also holds similar and randomly drawn sequences.

These sequences were tested against OsWRKY34 (Oryza sativa, UniProt Q0JBA9 1-250) (assay: protein-binding microarray (RPBM); PBS, 2% BSA, 51.3 ng/ul salmon testes DNA, 50 uM zinc acetate, 200 nM TF, 25 C, 1 h; high values mean tight binding). Details: protein: recombinant; tags: N-terminal polyhistidine and DsRed monomer fusion (pET32a); label: CyDye5-dUTP incorporated in the synthesized complementary strand; 3' TTTTT single-stranded linker to array surface; dsDNA, one strand shown.
Sequence of OsWRKY34 (Q0JBA9 entry or part of it): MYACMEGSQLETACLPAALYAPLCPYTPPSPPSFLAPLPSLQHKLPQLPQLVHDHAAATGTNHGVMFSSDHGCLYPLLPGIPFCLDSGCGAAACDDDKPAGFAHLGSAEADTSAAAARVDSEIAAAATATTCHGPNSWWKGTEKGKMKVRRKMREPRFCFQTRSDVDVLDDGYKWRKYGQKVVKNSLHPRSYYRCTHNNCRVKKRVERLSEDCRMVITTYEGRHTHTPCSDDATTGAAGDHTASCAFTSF
Method in brief: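 Transcription factors were each fused at the N-terminus to a polyhistidine tag plus DsRed and expressed in E. coli BL21-CodonPlus before Ni–NTA purification. Binding to a double-stranded custom Agilent array was carried out with 200 nM protein at 25 °C for 1 h in PBS, 2% BSA, salmon testes DNA and 50 µM zinc acetate. The binding signal is per-feature fluorescence intensity, in arbitrary units, on an Axon 4000B scanner.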
For “CTCCGCCGTCGCGTCCCCGCCGCCGCCGCCCGCCTTCCCCCGGAGTCACCTAGTGCAG”, the binding signal was 9960 fluorescence intensity (a.u.).
With “GTTGACTTTTTTAAACATGTTGGACCGTTCGTCTTATTCACGGAGTCACCTAGTGCAG” the binding signal was 9150 fluorescence intensity (a.u.).
“CCAAACCCAACCCTCGACGCCAATTAAACACCAATTTTCTCGGAGTCACCTAGTGCAG” was tested, and the binding signal was 8920 fluorescence intensity (a.u.).
With “GTCGTCGCCTGCCTCTTCGTCGCCGCTCTCGTCTCCGCTCCGGAGTCACCTAGTGCAG” the binding signal was 9880 fluorescence intensity (a.u.).
With “CTCTCGCTCTTTTATTTTTTTTCCTTGTTTCCTTTCGTGTCGGAGTCACCTAGTGCAG” the binding signal was 12100 fluorescence intensity (a.u.).
“GTCTTTTGATGCGACGCGATGTGACTCGCCCGACCCAACTCGGAGTCACCTAGTGCAG” was tested, and the binding signal was 8940 fluorescence intensity (a.u.).
In the case of “CAAGCCGGGCGGGAGCCGTGGCGGCGGCCGGGCGGGCGGGCGGAGTCACCTAGTGCAG”, the binding signal is reported as 8260 fluorescence intensity (a.u.).
“TGTCGCCATCGTATCACCGTCGCGTCGCCATCCCGTCGCCCGGAGTCACCTAGTGCAG” was tested, and the binding signal was 8070 fluorescence intensity (a.u.).
With “GATAGGGTTAGGGTTAGGGTTTTCCCTGGTCCGCATCTTCCGGAGTCACCTAGTGCAG” the binding signal was 9320 fluorescence intensity (a.u.).
For “TCTGTCTATCCTTTGTAAAGTCACTTGCCCTTGCATTACTCGGAGTCACCTAGTGCAG”, the binding signal was 16500 fluorescence intensity (a.u.).
“GTCTCGGTCTTTTCGATCTCGGTCTTTTCGGTTCGGTCTTCGGAGTCACCTAGTGCAG” was tested, and the binding signal was 9340 fluorescence intensity (a.u.).
For “CACACATAAACTTTTAACTTTTTTATCACATCGTTTTAATCGGAGTCACCTAGTGCAG”, the binding signal was 8490 fluorescence intensity (a.u.).
With “ACTCTTGGTATGTTCTGCTTAGATACACTGTGTTGCTTGCCGGAGTCACCTAGTGCAG” the binding signal was 9380 fluorescence intensity (a.u.).
For “TTGACTTTTGCTTGCACTGTTTGATTACTCGTCTTATTAACGGAGTCACCTAGTGCAG”, the binding signal was 8670 fluorescence intensity (a.u.).
For “ACCTAGATCCACCTCGTTAGTTTATTTTGTGAGAGTGCTCCGGAGTCACCTAGTGCAG”, the binding signal was 9140 fluorescence intensity (a.u.).
“GCTTCCTCGGCCTCGGGCCGCGTCTCCATGGTCGACTTGACGGAGTCACCTAGTGCAG” was tested, and the binding signal was 11200 fluorescence intensity (a.u.).
With “ATGTGTGACTTGTCTTTTTAATTTTTTTTTTAATTTTTTTCGGAGTCACCTAGTGCAG” the binding signal was 9610 fluorescence intensity (a.u.).
For “ATACTGTCATAGGATCTCGAGTACACCTGTTTTACAAGTTCGGAGTCACCTAGTGCAG”, the binding signal was 8860 fluorescence intensity (a.u.).
For “ACCCTCCACCCGCCACCGCCACCGCCGCCTTCGCCGCCGCCGGAGTCACCTAGTGCAG”, the binding signal was 9250 fluorescence intensity (a.u.).
With “GTTTCCTGGTGGTCCAATATAATACCTAGATAAGGTGTATCGGAGTCACCTAGTGCAG” the binding signal was 8510 fluorescence intensity (a.u.).
For “AGAGGTGGAGGAGAGGAGGGGAGGGGAGGGGAGGTGAGGGCGGAGTCACCTAGTGCAG”, the binding signal was 18700 fluorescence intensity (a.u.).
For “TAGTGGTGGTCTTGATTCCTGACATAGCAGACGCATCTGACGGAGTCACCTAGTGCAG”, the binding signal was 10500 fluorescence intensity (a.u.).
In the case of “TGCTAGGGTTTTCGGGAGGCGGGTCTAGGGTTGAGGCAAACGGAGTCACCTAGTGCAG”, the binding signal is reported as 12300 fluorescence intensity (a.u.).
“CTCTCTGTGTCTCCGCCGCCGCCGCCTCCGCCGCTCGCCGCGGAGTCACCTAGTGCAG” was tested, and the binding signal was 8060 fluorescence intensity (a.u.).
In the case of “TCCTCCTCGCCGCCCGGCGAATCCCGCGCCTCCTCGCTTCCGGAGTCACCTAGTGCAG”, the binding signal is reported as 9070 fluorescence intensity (a.u.).
For “CGCATAATACTTTTACTTGCACCAATCAAGTACACGCTCTCGGAGTCACCTAGTGCAG”, the binding signal was 9320 fluorescence intensity (a.u.).
With “TAATATTAATAAATAAAAAACCAGCGGTCGAACCGTTGACCGGAGTCACCTAGTGCAG” the binding signal was 13000 fluorescence intensity (a.u.).
“GGACCTACTTTCGCGATTTTCCCCGGTTGGCCACTACTTTCGGAGTCACCTAGTGCAG” was tested, and the binding signal was 18800 fluorescence intensity (a.u.).
“ACTTTATTACACACATAAACTTTCAACTTTACCGTCACATCGGAGTCACCTAGTGCAG” was tested, and the binding signal was 9420 fluorescence intensity (a.u.).
“TTTCCTCATTTATTCACCTGTCACACCATCTTTCATCATACGGAGTCACCTAGTGCAG” was tested, and the binding signal was 9590 fluorescence intensity (a.u.).
For “CCGCCGTTGACTTTTTGTCTAACGTTTGACCATTCGTCTTCGGAGTCACCTAGTGCAG”, the binding signal was 36200 fluorescence intensity (a.u.).
For “AGACGGAGGAGGACAAGGACATAGGGGAGGAGGGGCGAGGCGGAGTCACCTAGTGCAG”, the binding signal was 9530 fluorescence intensity (a.u.).
“TACCTCCGTTTTTTAATAGATGACGCCGTTGACTTTTTCTCGGAGTCACCTAGTGCAG” was tested, and the binding signal was 25000 fluorescence intensity (a.u.).
“GGGGTATAATTTGTGTCTTAGCTGATAGAATGTGCAGTTGCGGAGTCACCTAGTGCAG” was tested, and the binding signal was 9980 fluorescence intensity (a.u.).
For “GTTTCAAAATATTTGACACCGTTGACTTTTTAGTACGTGTCGGAGTCACCTAGTGCAG”, the binding signal was 19100 fluorescence intensity (a.u.).
For “GGTGGGTGGGCATTTGCAACAAAATAACTTACGGGGTGGACGGAGTCACCTAGTGCAG”, the binding signal was 17000 fluorescence intensity (a.u.).
With “TCATTCTTTTTCTCAATGTACTTGGATTTTTTTCATGTTTCGGAGTCACCTAGTGCAG” the binding signal was 12200 fluorescence intensity (a.u.).
For “CCTATGAAGAAACTTACGCTGACGGCTGACCTAAACGTGCCGGAGTCACCTAGTGCAG”, the binding signal was 11000 fluorescence intensity (a.u.).
“CACGCACCGCCCATGCGTCCTTATCCACCCACCTCTCCACCGGAGTCACCTAGTGCAG” was tested, and the binding signal was 8240 fluorescence intensity (a.u.).
In the case of “TCAAACGATGCCATTCACCACGTGCCACTTTATATCAAACCGGAGTCACCTAGTGCAG”, the binding signal is reported as 11700 fluorescence intensity (a.u.).
For “GGGTGTGTAAGGGTAGGTGGAGGGGTGGGTGATGCGAGATCGGAGTCACCTAGTGCAG”, the binding signal was 20400 fluorescence intensity (a.u.).
With “CATCGCCACCACCGCAGCCGCCTCTCAATTAGGAACACGTCGGAGTCACCTAGTGCAG” the binding signal was 10300 fluorescence intensity (a.u.).
For “TCCCAACCCACCGTTCCATTCTCTCGAGCTCACCCCGTCACGGAGTCACCTAGTGCAG”, the binding signal was 10500 fluorescence intensity (a.u.).
“TTCACCCTCACTTTATTCATCTATAGTAGTTTCATCAGTTCGGAGTCACCTAGTGCAG” was tested, and the binding signal was 8060 fluorescence intensity (a.u.).
In the case of “TATTGTATTGGGTTGGGCCTTTGTGGTTGTCTAATGAAGTCGGAGTCACCTAGTGCAG”, the binding signal is reported as 22300 fluorescence intensity (a.u.).
In the case of “AATTTTGACTTTTTCTTGACTAATTAGGCCATCCGATGGGCGGAGTCACCTAGTGCAG”, the binding signal is reported as 17800 fluorescence intensity (a.u.).
For “GATTGCTTTGTGGGTGTATGGTTCATCTTCAATGGTTTACCGGAGTCACCTAGTGCAG”, the binding signal was 8030 fluorescence intensity (a.u.).
For “GACGGGTGTTTCTAGGGTTAAGGTTAGGTTTTTTTTTTGACGGAGTCACCTAGTGCAG”, the binding signal was 9680 fluorescence intensity (a.u.).
In the case of “ATGACATGTCATGGGACTTACTTTACATGGTTTTGAATACCGGAGTCACCTAGTGCAG”, the binding signal is reported as 8140 fluorescence intensity (a.u.).
With “AGTTTTCTTTGTTCACCTACCGTTTTTTTAGCACGTAGTTCGGAGTCACCTAGTGCAG” the binding signal was 10500 fluorescence intensity (a.u.).
With “TAAGACGTTTTGACTTTTTTTTTTCCTATTTAAACCTTTTCGGAGTCACCTAGTGCAG” the binding signal was 13500 fluorescence intensity (a.u.).
With “TGTATCTCAAATTCTTTCAGTTGGTTTTGTGCTCTTTTTACGGAGTCACCTAGTGCAG” the binding signal was 8920 fluorescence intensity (a.u.).
With “CACCGGTTCTTCGCCTTCGTCACCGTCGCCGGCGGCGCCACGGAGTCACCTAGTGCAG” the binding signal was 8450 fluorescence intensity (a.u.).
For “GGTGAGTTCTTGATTTGGGCGTGGAGCTTTTTTTCTTGGTCGGAGTCACCTAGTGCAG”, the binding signal was 8170 fluorescence intensity (a.u.).
